This is an account of results in PubChem BioAssay.

Each structure is given as a SMILES string. Active and inactive are the calls of the source.

The subject of assay [1] is PRMT1 (protein arginine N-methyltransferase 1). As to the kind of experiment: PRMT1 binders on small-molecule microarrays, primary screen, biochemical, small-molecule microarray, 635 nm fluorescence (AID 1088).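 Further: binding of Prmt1 protein to compounds spotted on small-molecule microarray slides.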 The note with it: small-molecule microarray binding, higher = more signal.
Assay [2] can be described thus: yeast growth modulation, basal conditions, primary screen, YJM789 clinical isolate, OD600, 24 h (AID 1089).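 Further: growth of clinical yeast isolate S. cerevisiae YJM 789 seeded 1000 cells per well; test concentration not given here.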 The note with it: S. cerevisiae YJM789 growth, higher = more signal, called active from +8 up or from −8 down.
Assay [3] in a line: fission yeast growth modulation, primary screen, strain 972, OD600, 24 h, no modulator (AID 1090).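 Further: basal condition with compound alone and no growth modifier present; test concentration not given here.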 The note with it: S. pombe 972 growth, higher = more signal, called active from +8 up or from −8 down.
Assay [4] is described as follows: S. cerevisiae growth modulation with rapamycin, primary screen, strain BY4716, OD600, 96 h (AID 1091). Further: test concentration not given here. The note with it: higher = more signal, called active from +8 up or from −8 down.
Assay [5] has as its target Torsin-1A-interacting protein 2 (Homo sapiens) (UniProt Q8NFQ8). Put plainly: LULL1 binders on small-molecule microarray, primary screen, cell lysate, human LULL1 lysate, 635/667 nm fluorescence (AID 1092).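 Further: probe is lysate of COS7 cells overexpressing human LULL1; score merges per-feature 667 nm fluorescence with signal-to-noise.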 The conditions noted are these: hLULL1 lysate binding, 635 nm fluorescence, higher = more signal.
The nature of assay [6]: E. coli growth modulation, two-sided OD650, primary screen, E. coli filamentation project, strain DRC41, 24 h (AID 1093).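 Further: MC1000 strain lacking acrAB efflux and sulA so SOS filamentation is blocked; test concentration not given here.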 The conditions noted are these: OD650, 24 h, higher = more signal, called active from +8 up or from −8 down.
Assay [7] can be described thus: small-molecule microarray binders of probe aLefty2, primary screen, biochemical, biotinylated probe, 635/667 nm fluorescence (AID 1094).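 Further: score merges spot fluorescence near 667 nm with spot signal-to-noise ratio.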 The note with it: higher = more signal.
Assay [8] relates to Noggin (protein binding on small-molecule microarray). As to the kind of experiment: Noggin binders on small-molecule microarray, primary screen, biochemical, 635/667 nm fluorescence (AID 1095).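 Further: score merges 667 nm feature fluorescence with signal to noise over triplicate slides.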 The conditions noted are these: 635 nm fluorescence, higher = more signal.
For assay [9], the target named is Neurogenic locus notch homolog protein 3 (Homo sapiens) (UniProt Q9UM47). As to the kind of experiment: NOTCH3 binders on small-molecule microarray, primary screen, biochemical, 635/667 nm fluorescence (AID 1096). The note with it: NOTCH3 binding, 635 nm fluorescence, higher = more signal.
Chain of Neurogenic locus notch homolog protein 3 (Homo sapiens) (Q9UM47 whole entry, looked up): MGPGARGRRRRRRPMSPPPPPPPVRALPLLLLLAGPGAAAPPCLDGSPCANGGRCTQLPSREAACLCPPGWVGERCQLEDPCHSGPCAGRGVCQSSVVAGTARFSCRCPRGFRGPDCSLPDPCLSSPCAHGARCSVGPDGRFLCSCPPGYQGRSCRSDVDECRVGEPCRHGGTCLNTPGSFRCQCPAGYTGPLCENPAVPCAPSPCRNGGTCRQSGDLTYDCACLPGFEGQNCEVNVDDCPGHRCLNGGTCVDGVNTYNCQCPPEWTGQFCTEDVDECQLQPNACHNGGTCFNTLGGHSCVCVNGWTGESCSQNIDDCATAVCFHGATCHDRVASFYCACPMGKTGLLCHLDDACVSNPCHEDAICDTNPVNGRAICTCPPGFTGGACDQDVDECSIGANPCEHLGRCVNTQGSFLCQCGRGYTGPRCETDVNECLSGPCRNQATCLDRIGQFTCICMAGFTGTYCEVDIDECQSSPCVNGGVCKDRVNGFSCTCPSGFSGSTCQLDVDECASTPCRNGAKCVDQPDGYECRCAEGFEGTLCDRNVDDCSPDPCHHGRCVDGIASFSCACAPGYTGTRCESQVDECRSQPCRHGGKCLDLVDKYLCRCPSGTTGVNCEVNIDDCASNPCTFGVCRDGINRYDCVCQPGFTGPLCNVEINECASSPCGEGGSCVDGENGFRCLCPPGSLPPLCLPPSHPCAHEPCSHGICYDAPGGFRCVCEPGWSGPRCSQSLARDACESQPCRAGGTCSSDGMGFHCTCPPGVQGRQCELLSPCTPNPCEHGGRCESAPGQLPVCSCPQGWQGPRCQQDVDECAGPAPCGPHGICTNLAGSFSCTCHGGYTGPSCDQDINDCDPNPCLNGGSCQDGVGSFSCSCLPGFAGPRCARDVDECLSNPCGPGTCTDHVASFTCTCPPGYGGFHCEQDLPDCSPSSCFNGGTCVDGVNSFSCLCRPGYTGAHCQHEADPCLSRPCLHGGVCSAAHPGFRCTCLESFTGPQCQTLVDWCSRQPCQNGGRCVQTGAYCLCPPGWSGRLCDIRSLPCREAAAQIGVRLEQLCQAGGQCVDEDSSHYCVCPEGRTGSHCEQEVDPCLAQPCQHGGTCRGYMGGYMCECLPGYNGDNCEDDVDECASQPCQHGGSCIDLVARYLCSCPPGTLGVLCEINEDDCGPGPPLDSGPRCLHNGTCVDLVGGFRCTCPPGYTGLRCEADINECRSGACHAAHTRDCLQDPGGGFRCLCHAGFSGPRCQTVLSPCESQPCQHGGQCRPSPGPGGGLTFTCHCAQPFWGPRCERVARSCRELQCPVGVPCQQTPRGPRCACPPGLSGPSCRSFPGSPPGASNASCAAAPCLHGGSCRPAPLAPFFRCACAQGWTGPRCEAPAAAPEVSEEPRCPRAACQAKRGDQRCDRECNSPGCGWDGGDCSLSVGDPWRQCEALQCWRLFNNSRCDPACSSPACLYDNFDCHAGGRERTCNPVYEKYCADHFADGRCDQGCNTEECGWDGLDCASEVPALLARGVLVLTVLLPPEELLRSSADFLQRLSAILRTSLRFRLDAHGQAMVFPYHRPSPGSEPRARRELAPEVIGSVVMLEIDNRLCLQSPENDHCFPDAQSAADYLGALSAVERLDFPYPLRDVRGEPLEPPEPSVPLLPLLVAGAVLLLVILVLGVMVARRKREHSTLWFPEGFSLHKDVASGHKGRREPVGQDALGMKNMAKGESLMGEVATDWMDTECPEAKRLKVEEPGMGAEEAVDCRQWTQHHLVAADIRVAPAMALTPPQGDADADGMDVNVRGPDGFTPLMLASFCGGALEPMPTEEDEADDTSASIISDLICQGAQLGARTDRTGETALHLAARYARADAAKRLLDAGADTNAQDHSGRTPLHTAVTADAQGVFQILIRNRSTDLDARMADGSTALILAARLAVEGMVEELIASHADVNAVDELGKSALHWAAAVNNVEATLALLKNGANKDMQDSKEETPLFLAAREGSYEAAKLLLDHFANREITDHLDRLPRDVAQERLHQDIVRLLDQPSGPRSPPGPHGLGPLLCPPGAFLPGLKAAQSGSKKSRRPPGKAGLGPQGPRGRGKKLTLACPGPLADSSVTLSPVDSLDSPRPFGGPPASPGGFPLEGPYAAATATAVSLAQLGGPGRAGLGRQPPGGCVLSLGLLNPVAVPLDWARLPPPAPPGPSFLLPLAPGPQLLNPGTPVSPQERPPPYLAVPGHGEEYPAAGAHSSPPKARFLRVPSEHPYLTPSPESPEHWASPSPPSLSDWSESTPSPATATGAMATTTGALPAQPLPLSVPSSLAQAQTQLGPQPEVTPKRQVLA
The nature of assay [10]: small-molecule microarray binders of probe aEGFR, primary screen, biochemical, biotinylated probe, 635/667 nm fluorescence (AID 1097).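 Further: probe is a biotinylated anti-EGFR antibody binding compounds printed on slides; score combines fluorescence near 667 nm and signal to noise of each spot.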 The conditions noted are these: higher = more signal.
Assay [11] concerns Plasmodium falciparum Sir2 (PF13_0152, Sir2A). Put plainly: pfSir2 binders on small-molecule microarrays, primary screen, biochemical, small-molecule microarray, 635 nm fluorescence (AID 1098).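 Further: score merges spot fluorescence intensity with its signal-to-noise ratio.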 The note with it: small-molecule microarray binding, fluorescence 635 nm; higher = more signal.
A short description of assay [12]: small-molecule microarray binders of probe aDKK1, primary screen, biochemical, biotinylated probe, 635/667 nm fluorescence (AID 1099).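 Further: score merges 667nm spot fluorescence with signal to noise across triplicate slides; reference of the scale not given here.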 The note with it: higher = more signal.
Assay [13] is described as follows: small-molecule microarray binders of probe aCHRDL2, primary screen, biochemical, biotinylated probe, 635/667 nm fluorescence (AID 1100). The conditions noted are these: higher = more signal.
Assay [14] can be described thus: splicing luciferase reporter signal modulators, primary screen, spliceosome inhibition project, cell-based, HEK293, splice +/- reporter (AID 1101).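 Further: HEK293 cells carrying a splicing-competent luciferase reporter gene; test concentration not given here.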 The conditions noted are these: luminescence, 24 h, higher = more signal, called active from +8 up or from −8 down. On the technique in general: In a reporter assay the amount or activity of a reporter protein is the signal.

Assay [15] concerns the target Fibroblast growth factor 10 (Homo sapiens) (UniProt O15520). Put plainly: FGF10 binders on small-molecule microarrays, primary screen, biochemical, small-molecule microarray, 635 nm fluorescence (AID 1102). The note with it: FGF10 binding, fluorescence 635 nm, higher = more signal.
The test system of assay [16] is glycogen synthase kinase-3 (GSK3A per assay name; protocol says GSK3B). As to the kind of experiment: GSK3 binders on small-molecule microarrays, primary screen, biochemical, small-molecule microarray, 635 nm fluorescence, GSK3A (AID 1103). Further: the record names both GSK3A and GSK3B. The note with it: small-molecule microarray binding, fluorescence 635 nm; higher = more signal.
Assay [17] addresses Epidermal growth factor receptor (Homo sapiens) (UniProt P00533). As to the kind of experiment: EGFR binders on small-molecule microarrays, primary screen, biochemical, small-molecule microarray, 635 nm fluorescence (AID 1104).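 Further: score merges 667 nm emission intensity with spot signal to noise over triplicate slides.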 The conditions noted are these: EGFR binding, higher = more signal.
Assay [18] deals with Follistatin-related protein 3 (Homo sapiens) (UniProt O95633). Put plainly: FSTL3 binders on small-molecule microarrays, primary screen, biochemical, small-molecule microarray, 635 nm fluorescence (AID 1105).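 Further: score merges emission near 667 nm and signal to noise per printed spot across three slides.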 The note with it: FSTL3 binding, higher = more signal.
Chain of Follistatin-related protein 3 (Homo sapiens) (O95633 whole entry, looked up): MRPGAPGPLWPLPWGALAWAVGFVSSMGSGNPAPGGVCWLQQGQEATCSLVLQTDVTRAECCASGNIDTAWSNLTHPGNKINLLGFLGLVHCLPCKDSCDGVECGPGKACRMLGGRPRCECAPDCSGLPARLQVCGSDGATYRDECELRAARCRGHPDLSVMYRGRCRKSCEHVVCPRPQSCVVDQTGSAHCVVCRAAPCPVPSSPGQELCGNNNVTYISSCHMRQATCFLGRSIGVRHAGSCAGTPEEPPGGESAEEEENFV
For assay [19], the target named is Dickkopf-related protein 1 (Homo sapiens) (UniProt O94907). As to the kind of experiment: DKK1 binders on small-molecule microarrays, primary screen, biochemical, small-molecule microarray, 635 nm fluorescence scan (AID 1106).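 Further: score merges emission near 667 nm with signal to noise over three replicate slides.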 The conditions noted are these: DKK1 binding, higher = more signal.
Chain of Dickkopf-related protein 1 (Homo sapiens) (O94907 whole entry, looked up): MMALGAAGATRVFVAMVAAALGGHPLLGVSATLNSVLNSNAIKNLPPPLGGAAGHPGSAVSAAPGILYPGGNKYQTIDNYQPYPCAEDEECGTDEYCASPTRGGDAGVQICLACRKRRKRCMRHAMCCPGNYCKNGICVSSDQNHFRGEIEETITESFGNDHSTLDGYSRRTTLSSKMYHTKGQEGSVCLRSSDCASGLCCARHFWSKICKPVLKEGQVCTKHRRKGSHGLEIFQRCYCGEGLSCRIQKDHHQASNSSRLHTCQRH
The subject of assay [20] is Inhibin beta A chain (activin A). Put plainly: INHBA (activin A) binders on microarrays, primary screen, biochemical, small-molecule microarray, 635 nm fluorescence scan (AID 1107).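 Further: mouse activin A protein probed at 4.33 µg/mL on printed slides; score merges bound-protein fluorescence near 667 nm with spot signal-to-noise.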 The conditions noted are these: small-molecule microarray binding, higher = more signal.

Chain of Epidermal growth factor receptor (Homo sapiens) (P00533 whole entry, looked up): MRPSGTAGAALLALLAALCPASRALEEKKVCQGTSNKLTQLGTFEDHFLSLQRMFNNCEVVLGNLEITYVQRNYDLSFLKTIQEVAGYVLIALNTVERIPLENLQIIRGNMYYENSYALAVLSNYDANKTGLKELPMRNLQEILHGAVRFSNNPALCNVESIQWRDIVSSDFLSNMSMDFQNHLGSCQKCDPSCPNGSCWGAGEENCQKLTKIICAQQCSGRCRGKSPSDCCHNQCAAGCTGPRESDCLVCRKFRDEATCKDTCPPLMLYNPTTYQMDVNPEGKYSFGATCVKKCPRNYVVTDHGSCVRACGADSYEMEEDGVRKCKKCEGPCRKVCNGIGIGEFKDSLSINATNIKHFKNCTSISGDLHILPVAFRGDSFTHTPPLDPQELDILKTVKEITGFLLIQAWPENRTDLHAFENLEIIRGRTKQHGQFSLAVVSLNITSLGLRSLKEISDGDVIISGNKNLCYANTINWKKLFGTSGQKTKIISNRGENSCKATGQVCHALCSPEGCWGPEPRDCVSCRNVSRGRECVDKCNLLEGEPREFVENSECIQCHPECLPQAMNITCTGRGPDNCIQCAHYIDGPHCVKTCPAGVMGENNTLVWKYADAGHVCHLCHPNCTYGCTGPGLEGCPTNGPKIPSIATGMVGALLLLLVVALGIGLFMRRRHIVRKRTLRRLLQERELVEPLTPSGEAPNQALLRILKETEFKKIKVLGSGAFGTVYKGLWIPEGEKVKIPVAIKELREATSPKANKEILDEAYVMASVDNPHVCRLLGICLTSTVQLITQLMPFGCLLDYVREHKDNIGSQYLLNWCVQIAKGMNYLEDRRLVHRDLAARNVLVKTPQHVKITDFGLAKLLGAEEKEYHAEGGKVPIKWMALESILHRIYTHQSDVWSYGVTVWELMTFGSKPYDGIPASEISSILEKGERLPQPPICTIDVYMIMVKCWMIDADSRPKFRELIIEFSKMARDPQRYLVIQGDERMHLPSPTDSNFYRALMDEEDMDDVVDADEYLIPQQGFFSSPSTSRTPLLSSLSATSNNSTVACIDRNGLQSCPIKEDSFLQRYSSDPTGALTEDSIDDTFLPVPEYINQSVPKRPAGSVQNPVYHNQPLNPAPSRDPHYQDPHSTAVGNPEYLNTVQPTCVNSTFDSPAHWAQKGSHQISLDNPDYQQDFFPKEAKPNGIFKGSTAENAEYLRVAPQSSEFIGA
Chain of Torsin-1A-interacting protein 2 (Homo sapiens) (Q8NFQ8 whole entry, looked up): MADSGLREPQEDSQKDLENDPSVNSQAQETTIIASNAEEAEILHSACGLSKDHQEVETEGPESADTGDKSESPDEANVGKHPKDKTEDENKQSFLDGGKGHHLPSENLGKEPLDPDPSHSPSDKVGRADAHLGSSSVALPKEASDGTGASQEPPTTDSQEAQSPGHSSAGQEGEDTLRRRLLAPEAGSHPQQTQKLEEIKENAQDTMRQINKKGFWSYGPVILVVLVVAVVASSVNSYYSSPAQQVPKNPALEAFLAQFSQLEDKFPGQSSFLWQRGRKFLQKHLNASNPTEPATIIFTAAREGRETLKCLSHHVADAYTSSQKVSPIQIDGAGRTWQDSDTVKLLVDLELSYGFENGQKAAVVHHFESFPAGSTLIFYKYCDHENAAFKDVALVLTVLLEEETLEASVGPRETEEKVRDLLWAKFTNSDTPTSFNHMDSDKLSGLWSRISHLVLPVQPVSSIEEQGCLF
Chain of Fibroblast growth factor 10 (Homo sapiens) (O15520 whole entry, looked up): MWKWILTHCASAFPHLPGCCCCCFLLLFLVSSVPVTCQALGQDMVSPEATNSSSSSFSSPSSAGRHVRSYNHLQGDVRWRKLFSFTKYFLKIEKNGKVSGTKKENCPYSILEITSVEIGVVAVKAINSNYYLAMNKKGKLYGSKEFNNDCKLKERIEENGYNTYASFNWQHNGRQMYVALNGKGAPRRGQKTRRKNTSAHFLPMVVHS

With `CC(C)CN1C(=O)[C@@]2(Cc3ccccc31)c1ccccc1C(=O)N(Cc1ccccc1C(F)(F)F)[C@H]2c1ccc(CO)cc1`, the composite z-score in assay [1] is -1.7; in assay [5] it was -1.21; in [7] it was 0.0169; in assay [8] it was -0.0224; in assay [9] it was -0.527; in [10] it was -0.187. The composite z-score in assay [11] is 0.957; in [12] it was -0.0363; in [13], 0.223; in assay [15] it was -0.621; in assay [16], -1.59; in assay [17], -0.478. Also, the composite z-score in [18] is -0.676; in assay [19], -1.05; in [20], 0.731. Further, the z-score was -1.17 (inactive) in assay [2]; -0.147 (inactive) in assay [3]; -3 (inactive) in assay [4]; -0.861 (inactive) in assay [6]; -0.596 (inactive) in assay [14].
Consider `CO[C@H]1O[C@H](CO)[C@@H](OC(=O)Nc2ccc(C(F)(F)F)cc2)[C@H](OC(=O)Nc2ccc3c(c2)OCO3)[C@H]1OC(=O)Nc1ccc2c(c1)OCO2`, for which the composite z-score in [1] came out at 1.54; in [5], 3.03; in assay [7] it was 0.0631; in [8], 0.293; in assay [9] it was 1.11; in [10], 0.104. Further, the composite z-score in assay [11] is 1.5; in [12], 0.517; in [13] it was 0.63; in assay [15], 0.844; in [16] it was 1.28; in assay [17], -0.279. Also, the composite z-score in assay [18] amounted to 0.871; in assay [19], 0.214; in assay [20], 0.483. Moreover, the z-score in [2] is 0.724 (inactive); in assay [3] it was 0.908 (inactive); in [4], 14.9 (active); in assay [6], -0.298 (inactive); in [14], -0.412 (inactive).
Take `COc1cc2c(cc1OC)CN(C(=O)[C@H]1[C@@H]3C(=O)O[C@@H](c4ccccc4)[C@@H](c4ccccc4)N3[C@@H](c3ccc(OCCO)cc3)[C@]13C(=O)Nc1ccc(C#CCCO)cc13)CC2`: the composite z-score in assay [1] is 1.54; in assay [5] it was 2.87; in assay [7] it was 0.0448; in assay [8], 1.14; in assay [9], 1.06; in [10], -0.0069. In addition, the composite z-score in assay [11] was 0.903; in assay [12] it was -0.269; in assay [13] it was 0.33; in assay [15], 1.4; in assay [16], 1.29; in [17], 0.292. Besides, the composite z-score in assay [18] turned out to be 1.37; in assay [19] it was 0.167; in [20] it was 0.813. Further, the z-score in assay [2] was 2.48 (inactive); in assay [3], 1.55 (inactive); in [4], 5.29 (inactive); in assay [6], 0.314 (inactive); in assay [14], -0.296 (inactive).
As to `C=C[C@@H](COC(C)=O)NS(=O)(=O)c1ccc(Br)cc1`, the composite z-score in [1] is 0.317; in [5] it was 0.399; in [7], -0.176; in [8], 0.516; in assay [9], 0.269; in assay [10] it was -0.157. Moreover, the composite z-score in assay [11] is 0.549; in assay [12], -0.103; in assay [13], -0.0829; in assay [15] it was 0.172; in assay [16], 0.444; in assay [17] it was 0.118. The composite z-score in [18] came to 0.412; in [19], 0.77; in assay [20] it was 0.361. Besides, the z-score in assay [2] is -0.952 (inactive); in assay [3] it was -15.7 (active); in assay [4], -1.36 (inactive); in assay [6], -0.819 (inactive); in assay [14], 23.4 (active).
As to `COc1ccc([Si](C)(C)[C@@H]2[C@@H](CCO)O[C@]3(C(=O)N(Cc4cccc(N5C(=O)c6cccc7cccc5c67)c4)c4ccccc43)[C@H]2C)cc1`, the composite z-score was 1.22 in assay [1]; 1.24 in assay [5]; -0.0931 in assay [7]; -0.25 in [8]; 0.267 in assay [9]; -0.221 in assay [10]. Besides, the composite z-score was 0.187 in assay [11]; 0.0019 in assay [12]; 0.466 in [13]; 0.454 in assay [15]; -0.0664 in assay [16]; -0.491 in assay [17]. The composite z-score in assay [18] was -0.339; in [19], -0.411; in assay [20], -0.0335. Further, the z-score in assay [2] is 2.2 (inactive); in assay [3], 2.22 (inactive); in assay [4], 38.9 (active); in [6] it was 0.399 (inactive); in assay [14], -0.665 (inactive).
